# Laboratory results from PubChem BioAssay.
# Values joined by “and” are separate entries in the source; they are usually repeats but may differ in a detail not shown here. Equal entries are not always repeated. Results filed as inconclusive are left out. Active and inactive are the calls of the source. Unless noted, cut-off not given; nearly all actives show AC50 up to about 26 µM.
# Tests used:
# [1] = viability loss in pontine glioma line – cell-based, SU-DIPG-XVII, MIPE5.0, CellTiter-Glo, qHTS, dose response (AID 1347060); conditions: CellTiter-Glo ATP luminescence;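 on AC50: cells exposed to compound for 48 hours before viability readout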
# [2] = viability loss in pontine glioma line – cell-based, SU-DIPG-XIII, MIPE4.0, CellTiter-Glo, qHTS, dose response (AID 1347061; cut-off not given, nearly all actives have AC50 up to about 37 µM;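 further: cells exposed to compound for 48 hours before readout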); conditions: CellTiter-Glo ATP luminescence
# [3] = viability loss in pontine glioma line – cell-based, JHH-DIPG-1, MIPE4.0, CellTiter-Glo, qHTS, dose response (AID 1347062; cut-off not given, nearly all actives have AC50 up to about 27 µM;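 on AC50: cells exposed to compound for two days before readout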); conditions: JHH-DIPG-1 viability, CellTiter-Glo ATP luminescence
# [4] = viability loss in pontine glioma line – cell-based, SU-DIPG-IV, MIPE4.0, CellTiter-Glo, qHTS, dose response (AID 1347063; cut-off not given, nearly all actives have AC50 up to about 30 µM;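 further: compound exposure lasted 48 hours before the viability readout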); conditions: CellTiter-Glo ATP luminescence
# [5] = JHH-DIPG-1 glioma cell viability, MIPE5.0 library, CellTiter-Glo luminescence, qHTS (AID 1347067); conditions: JHH-DIPG-1 glioma viability, CellTiter-Glo ATP luminescence;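 further: cells exposed to compound for 48 hours before readout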
# [6] = growth inhibition of DIPG cells – cell-based, MIPE5.0 library, qHTS (AID 1347068; cut-off not given, nearly all actives have IC50 up to about 30 µM;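 on IC50: cells exposed to compound for 48 hours before viability readout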); conditions: SU-DIPG-XXV viability
# [7] = viability loss with induced miR-34 in A549 – imaging, A549 dox-inducible miR-34, nuclei and caspase counts, primary screen (AID 1347080;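 active means compounds whose cell count with miR-34 switched on is under 0.7 times the count with it off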); conditions: A549 miR-34 inducible, Hoechst nuclei count, 48 h
# [8] = MELAS cybrid and Rieske KO viability enhancers – cell-based, MELAS cybrids, Rieske KO mouse fibroblasts, CellTiter-Glo, primary screen (AID 1508586;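 active means mean z-score across replicates of 1.96 or higher in either the MELAS or the Rieske mutant cell line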;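 further: z relative to plate mean and SD of compound and empty wells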); conditions: low glucose
# [9] = growth inhibition, single agent or in combination, cell-based, chromothripsis tumors, cisplatin or BGB combos (AID 1671449; in the data active means inhibition above about 80%;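 further: cells exposed for 96 hours; 0% = vehicle DMSO and 100% = killing by high DMSO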); conditions: LFS_MB_P medulloblastoma cells
# [10] = growth inhibition, single agent and combos, cell-based, chromothripsis tumors, cisplatin or BGB combos (AID 1671450; in the data active means inhibition above about 80%;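 further: cells exposed to compound for four days; 0% = vehicle DMSO and 100% = cell killing by high DMSO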); conditions: HDN33 neuroblastoma cells, stronger effect = higher value
# [11] = growth inhibition, single agents and combos, ICB984, cell-based, cisplatin or BGB combos, synergistic combos for chromothripsis tumors (AID 1671451; call rule not given here;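 further: cells exposed for 96 hours before readout; 0% = vehicle DMSO and 100% = killing by high DMSO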); conditions: ICB984 medulloblastoma cells, drug combinations, stronger effect = higher value
# [12] = growth inhibition, single agents and combos, HTB85, cell-based, BGB or cisplatin IC20 combos, synergistic combos for chromothripsis tumors (AID 1671453; in the data active means inhibition above about 80%;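 further: cells exposed for 96 hours before readout; 0% = vehicle DMSO and 100% = high DMSO killing control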); conditions: HTB85 osteosarcoma cells, drug combinations, stronger effect = higher value
# [13] = growth inhibition, MDA-MB-436, cell-based, BGB or cisplatin combos, synergistic combos for chromothripsis tumors (AID 1671458; call rule not given here;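 further: cells exposed for 96 hours; 0% = vehicle DMSO and 100% = killing by high DMSO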); conditions: MDA-MB-436 breast carcinoma growth inhibition, drug combinations, stronger effect = higher value
# [14] = BT084 cell growth, single and combined drugs, ICGC_MB145, cisplatin and BGB IC40 combos (AID 1671461; in the data active means inhibition above about 80%;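 further: cells exposed to drugs for 96 hours; 0% = vehicle DMSO and 100% = high DMSO full killing control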); conditions: BT084 medulloblastoma cells, drug combinations, stronger effect = higher value
# [15] = RCMB18 cell growth, single agent and combined, cisplatin and BGB IC40 combos (AID 1671462; in the data active means inhibition above about 80%;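 further: cells exposed to compound for four days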); conditions: RCMB18 medulloblastoma cells, stronger effect = higher value
# [16] = viability loss in pontine glioma line – cell-based, SU-DIPG-XIII, MIPE5.0, CellTiter-Glo, qHTS, dose response (AID 1347064; cut-off not given, nearly all actives have AC50 up to about 23 µM;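 on AC50: cells exposed to compound for 48 hours before the viability read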); conditions: CellTiter-Glo ATP luminescence
# [17] = viability loss in pontine glioma line – cell-based, SU-DIPG-XXV, MIPE5.0, CellTiter-Glo, qHTS, dose response (AID 1347065); conditions: CellTiter-Glo ATP luminescence;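 further: cells exposed to compound for 48 hours before ATP readout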
# [18] = growth inhibition of DIPG cells – cell-based, MIPE4.0 library, CellTiter-Glo luminescence, qHTS (AID 1347066; cut-off not given, nearly all actives have AC50 up to about 30 µM;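 further: cells exposed to compound for 48 hours before readout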); conditions: SU-DIPG-VI viability, CellTiter-Glo ATP luminescence
structure (smiles),measurement,setting,value
CN1CCc2c(c3ccccc3n2Cc2ccc(C(=O)NO)cc2)C1,AC50,[1],23.5 µM (active)
same,outcome,[2],inactive
same,AC50,[3],23.5 µM (active)
same,AC50,[4],20.9 µM (active)
same,AC50,[5],20.9 µM (active)
same,outcome,[6],inactive
same,fold change,"[7]; stronger effect = lower value, cell number ratio, induced over uninduced",0.909 (inactive) and 0.928 (inactive)
same,fold change,[7]; measured here: relative caspase fold change +Dox/-Dox,0.692 and 0.727
same,cell count,"[7]; measured here: total cells with miR-34 induction, stronger effect = lower value",8690 and 9370
same,cell count,[7]; measured here: total cells without miR-34 induction,9560 and 10100
same,z-score,"[8]; MELAS cybrid survival, CellTiter-Glo 48 h, stronger effect = higher value",-0.421 (inactive) and -0.386 (inactive)
same,z-score,"[8]; Rieske KO mouse fibroblast survival, CellTiter-Glo 72 h",1.15 and -0.701
same,inhibition,"[9]; at 0.5 µM, stronger effect = higher value",-24.1% (inactive) and -14.7% (inactive)
same,inhibition,"[9]; measured here: combination with BGB IC20, at 0.005 µM",-28.6% and -21.3%
same,inhibition,"[9]; measured here: combination with BGB IC40, at 0.005 µM",-40.9% and -27%
same,inhibition,"[9]; measured here: combination with BGB IC40, at 0.05 µM",-19.2% and -45.3%
same,inhibition,"[9]; measured here: combination with cisplatin, at 0.5 µM, stronger effect = higher value",-23.9% and 9.39%
same,inhibition,"[9]; measured here: combination with cisplatin, at 5 µM, stronger effect = higher value",-11.8% and 7.46%
same,inhibition,"[10]; BGB combo, at 5 µM",2.45% and 27.4%
same,inhibition,[10]; at 0.5 µM,4.53% (inactive) and -0.32% (inactive)
same,inhibition,"[10]; cisplatin combo, at 5 µM",19.6% and 28.9%
same,inhibition,"[10]; measured here: with BGB IC20 combination, at 0.5 µM",-5.55% and 4.06%
same,inhibition,"[10]; measured here: with cisplatin IC20 combination, at 0.5 µM",15% and 5.2%
same,inhibition,"[10]; single agent, at 5 µM",25.9% and 54.8%
same,inhibition,"[11]; BGB IC20 combo, at 0.005 µM",22.3% and -11.7%
same,inhibition,"[11]; BGB IC40 combo, at 0.005 µM",-10.2% and -27.7%
same,inhibition,"[11]; BGB IC40 combo, at 0.05 µM",-9.66% and -9.28%
same,inhibition,[11]; at 0.5 µM,-11.2% (inactive) and -22.9% (inactive)
same,inhibition,"[11]; cisplatin combo, at 0.05 µM",-15.3% and -13.2%
same,inhibition,"[11]; cisplatin combo, at 0.5 µM",-16.4% and -10.9%
same,inhibition,"[11]; cisplatin combo, at 5 µM",-14% and -10.1%
same,inhibition,"[11]; measured here: 5 uM single agent, at 5 µM",-11.5% and -12.4%
same,inhibition,[12]; at 0.5 µM,0.33% (inactive) and -0.18% (inactive)
same,inhibition,"[12]; measured here: with BGB IC20, at 0.5 µM",0.483% and -9.65%
same,inhibition,"[12]; measured here: with BGB IC20, at 5 µM",26.3% and 10.4%
same,inhibition,"[12]; measured here: with cisplatin IC20, at 0.5 µM",-3.56% and 12.2%
same,inhibition,"[12]; measured here: with cisplatin IC20, at 5 µM",24.2% and 27.5%
same,inhibition,"[12]; single agent, at 5 µM",18.4% and 13.9%
same,inhibition,[13]; at 0.5 µM,-13.8% (inactive) and -2.54% (inactive)
same,inhibition,"[13]; measured here: BGB combination, at 0.5 µM",-10.6% and -7.29%
same,inhibition,"[13]; measured here: BGB combination, at 5 µM",-5.66% and 0.993%
same,inhibition,"[13]; measured here: cisplatin combination, at 0.5 µM",-25.1% and 2.46%
same,inhibition,"[13]; measured here: cisplatin combination, at 5 µM",-15.3% and 18.8%
same,inhibition,[14]; at 0.5 µM,2.15% (inactive) and 0.779% (inactive)
same,inhibition,"[14]; cisplatin combination, at 0.5 µM",8.01% and -20.4%
same,inhibition,"[14]; cisplatin combination, at 5 µM",-145% and 19.9%
same,inhibition,"[14]; measured here: BGB IC40 combination 0.05 uM, at 0.05 µM",-20.5% and 21.4%
same,inhibition,"[14]; single agent, at 5 µM",2.48% and 3.3%
same,inhibition,[15]; at 0.5 µM,-9.94% (inactive) and 3.3% (inactive)
same,inhibition,"[15]; cisplatin combo, at 5 µM",1.27% and 18.1%
same,inhibition,"[15]; measured here: BGB IC40 combination, at 0.05 µM",-31.8% and 8.24%
same,inhibition,"[15]; measured here: combination with cisplatin, at 0.5 µM",-21.5% and 43%
same,inhibition,"[15]; single agent, at 5 µM",12.1% and 14.4%
O=C(Nc1ncc(-c2cc(C(F)F)nn2-c2c(Cl)cccc2Cl)s1)C1CC1,AC50,[1],0.833 µM (active)
same,AC50,[2],13.2 µM (active)
same,AC50,[3],0.662 µM (active)
same,AC50,[16],2.35 µM (active)
same,AC50,[17],1.05 µM (active)
same,AC50,[18],5.26 µM (active)
same,AC50,[5],1.32 µM (active)
same,IC50,[6],1.18 µM (active)
C[C@H](CCC(=O)O)[C@H]1CCC2C3C[C@H](O)[C@@H]4C[C@H](O)CC[C@]4(C)C3CC[C@@]21C (some centres not stated),outcome,[1],inactive
same,outcome,[2],inactive
same,outcome,[3],inactive
same,outcome,[16],inactive
same,outcome,[17],inactive
same,outcome,[18],inactive
same,outcome,[5],inactive
same,outcome,[6],inactive
NC(=O)c1cccc2cn(-c3ccc([C@@H]4CCCNC4)cc3)nc12,AC50,[1],8.33 µM (active)
same,outcome,[2],inactive
same,outcome,[3],inactive
same,outcome,[4],inactive
same,outcome,[18],inactive
same,outcome,[5],inactive
C[C@H]1[C@H](C)CC[C@]2(C(=O)O)CC[C@]3(C)C(=CC[C@@H]4[C@@]5(C)C[C@@H](O)[C@H](O)[C@@](C)(CO)[C@@H]5CC[C@]43C)[C@H]12,outcome,[1],inactive
same,outcome,[2],inactive
same,outcome,[3],inactive
same,outcome,[16],inactive
same,outcome,[17],inactive
same,outcome,[18],inactive
same,outcome,[6],inactive
